Measured values taken from PubChem BioAssay AID2235 (The Scripps Research Institute Molecular Screening Center, 2010).
Screen size: about 320,000 compounds; about 2,800 (0.88%) were called active.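 How the source made its calls: active means inhibition above the mean inhibition of all tested compounds plus 3 SD, computed separately for each screening campaign (cut at about 15% in these data); inactive means the rest.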 For the sample, actives were picked, then their nearest neighbours and some compounds at random.

These compounds were tested against Serine/threonine-protein phosphatase PP1-alpha catalytic subunit (Homo sapiens) (UniProt P62136) (assay: inhibition of human PP1 catalytic subunit – biochemical, fluorescence, OMFP substrate, single point, counter-screen for PP5 inhibitor project, primary screen (AID 2235)). Settings: purified PP1alpha, at 6.7 µM, active compounds read high.
Serine/threonine-protein phosphatase PP1-alpha catalytic subunit (Homo sapiens), sequence (P62136 whole entry, looked up): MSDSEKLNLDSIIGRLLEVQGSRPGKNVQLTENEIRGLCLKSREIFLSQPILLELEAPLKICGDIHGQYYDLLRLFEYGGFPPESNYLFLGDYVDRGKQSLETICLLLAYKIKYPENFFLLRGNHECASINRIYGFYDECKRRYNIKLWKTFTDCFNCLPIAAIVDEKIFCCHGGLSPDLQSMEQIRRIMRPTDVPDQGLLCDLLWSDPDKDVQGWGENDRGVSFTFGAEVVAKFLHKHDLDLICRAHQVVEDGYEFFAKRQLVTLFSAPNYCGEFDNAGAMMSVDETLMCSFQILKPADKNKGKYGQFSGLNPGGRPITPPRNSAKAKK

| SMILES | inhibition |
| --- | --- |
| COC(=O)C1=C(c2cc3ccccc3o2)C[C@@H]2CC[C@H]1N2C(=O)NC1CCCCC1 | -1% (inactive) |
| CC(C)Nc1nc(Cl)nc(NC(C)C)n1 | -5.49% (inactive) |
| CCOP(=O)(OCC)C(O)c1ccc(OC)cc1OC (stereo not given) | 47.2% (active) |
| O=C(O)c1ccccc1NC(=O)C1C2CCC(O2)C1C(=O)O (stereo not given) | 33.1% (active) |
| CCOP(=O)(OCC)C(NC(=O)c1ccc(C)cc1)C(Cl)(Cl)Cl (stereo not given) | -1.96% (inactive) |
| CCOP(=O)(OCC)C(NC(=O)c1ccc(OC)cc1)C(Cl)(Cl)Cl (stereo not given) | 0.9% (inactive) |
| CC(=O)Nc1ccc(C(=O)C(Cc2ccccc2)N(C)C)cc1 (stereo not given) | -0.99% (inactive) |
| Cc1ccc(-c2nn(CCC#N)cc2C(=O)O)cc1C | 0.33% (inactive) |
| Cc1ccc(C2CN(C)CC2C(=O)c2ccc(F)cc2)cc1 (stereo not given) | -2.93% (inactive) |
| COCc1cc(OC(=O)N(C)C)nc(-c2ccc(C)c(Cl)c2)n1 | -1.37% (inactive) |
| CNC(=O)Nc1ccc(C(O)(C(=O)OC)C(F)(F)F)cc1 (stereo not given) | 1.95% (inactive) |
| Cc1ccc(Cn2c(C)c3cnn(CC(=O)N4CCC5(CC4)OCCO5)c(=O)c3c2C)cc1 | 10.3% (inactive) |
| O=c1[nH]c(CN2CC=C(c3ccccc3)CC2)nc2scc(-c3cccs3)c12 | 18.9% (active) |
| COC(=O)C1=C(c2cccc(OCc3ccccc3)c2)C[C@@H]2CC[C@H]1N2C(=O)NNCc1ccccc1 | 7.24% (inactive) |
| Cc1ccc(P(=S)(c2ccc(C)o2)N2CCOCC2)o1 | 3.58% (inactive) |
